Test results reported in a collection of fitness landscapes (doi:10.1016/j.celrep.2020.107928).
Whole data set: some 81,000 sequences, median “one-hybrid fitness for binding NBS DNA” near -0.1, cut for the highest 2% near 0.36. The entries come from a sample that favours the highest values as a whole.

B1: Caulobacter ParB omega fusion; a variant is named by its letters at X, in order, B8GW30 (parent)
chain: MESVVVGEPGMSEGRRGLGRGLSALLGEVDAAPAQAPGEQLGGSREAPIEILQRNPDQPRRTFREEDLEDLSNSIREKGVLQPILVRPSPDTAGEYQIVAGERAWRAAQRAGLKTVPIMVRELDDLAVLEIGIIENVQRADLNVLEEALSYKVLMEKFERTQENIAQTIGKSXSHVANXMRLLXLPDEVQSYLVSGELTAXHARAIAAAADPVALAKQIIEGGLSVRETEALARKAPNLSAGKSKGGRPPRVKDTDTQALESDLSSVLGLDVSIDHRGSTGTLTITYATLEQLDDLCNRLTRGI

Variants of: B1
Assay: one-hybrid fitness for binding NBS DNA (the Noc-binding site; scaled: cognate 1, non-cognate 0); higher = stronger binding
Details: with NBS DNA site
Procedure, shortened: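 The reporter was HIS3, with the binding site 19 bp from the promoter, in E. coli USO used for bacterial one-hybrid selection of Caulobacter ParB libraries with four specificity codons randomised. Growth was on M9 lacking histidine, with 0.1 mM IPTG and 5 mM 3-AT, for 48 hours at 37°C. Illumina sequencing covered plasmids before and after selection; three replicate libraries were pooled and variants with under 10 reads dropped. A fitness score is the log change in variant-to-wild-type read ratio, rescaled to the cognate and non-cognate references.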

| Variant | one-hybrid fitness for binding NBS DNA |
| --- | --- |
| EMNR | ≤ 0.2 |
| WDGG | ≤ 0.2 |
| QAEP | ≤ 0.2 |
| ADMS | ≤ 0.2 |
| PVLV | ≤ 0.2 |
| NCEV | ≤ 0.2 |
| SRIS | ≤ 0.2 |
| DRYY | ≤ 0.2 |
| RHGR | 0.403 |
| RHSH | ≤ 0.2 |
| RHGP | ≤ 0.2 |
| RHSR | 0.448 |
| RHGH | ≤ 0.2 |
| RHSD | ≤ 0.2 |
| MNYT | ≤ 0.2 |
| VDVI | ≤ 0.2 |
| YLRS | ≤ 0.2 |
| PAHQ | ≤ 0.2 |
| SSQC | ≤ 0.2 |
| FTTS | ≤ 0.2 |
| SMHC | ≤ 0.2 |
| QTIH | 0.221 |
| QTCP | ≤ 0.2 |
| QCLS | 0.382 |
| QTIP | ≤ 0.2 |

| Variant | one-hybrid fitness for binding NBS DNA |
| --- | --- |
| QSLS | 0.263 |
| QTYS | 0.507 |
| QTIS | 0.398 |
| QTCS | 0.495 |
| QPLS | ≤ 0.2 |
| QTCN | ≤ 0.2 |
| QTPS | 0.314 |
| CPTM | ≤ 0.2 |
| DVLM | ≤ 0.2 |
| WVEG | ≤ 0.2 |
| TFRM | ≤ 0.2 |
| MYPF | ≤ 0.2 |
| EAVR | ≤ 0.2 |
| PVAE | ≤ 0.2 |
| QMCP | ≤ 0.2 |
| NTRS | ≤ 0.2 |
| QTQP | ≤ 0.2 |
| QTQN | ≤ 0.2 |
| QTRS | 0.811 |
| QMCS | 0.38 |
| QTWN | ≤ 0.2 |
| QTWP | ≤ 0.2 |
| QMCD | ≤ 0.2 |
| QTQS | 0.504 |
| QTES | 0.317 |

| Variant | one-hybrid fitness for binding NBS DNA |
| --- | --- |
| QTWS | 0.444 |
| MSSN | ≤ 0.2 |
| FFKL | ≤ 0.2 |
| LPTN | ≤ 0.2 |
| HFHL | ≤ 0.2 |
| QSEF | ≤ 0.2 |
| TASS | ≤ 0.2 |
| DAGG | ≤ 0.2 |
| DEKT | ≤ 0.2 |
| QCCS | 0.393 |
| QTLS | 0.426 |
| QTLD | ≤ 0.2 |
| QTLP | ≤ 0.2 |
| QPCS | ≤ 0.2 |
| QSCS | 0.296 |
| ERTA | ≤ 0.2 |
| TLTL | ≤ 0.2 |
| EMRG | ≤ 0.2 |
| RLDS | ≤ 0.2 |
| RCNS | 0.557 |
| RFNS | 0.331 |
| RLND | ≤ 0.2 |
| RSNS | 0.508 |
| RPNS | ≤ 0.2 |
| RMNS | 0.481 |

| Variant | one-hybrid fitness for binding NBS DNA |
| --- | --- |
| RMNP | ≤ 0.2 |
| RSND | ≤ 0.2 |
| RLNS | 0.493 |
| RSDS | ≤ 0.2 |
| RMDS | ≤ 0.2 |
| PYGH | ≤ 0.2 |
| TCDT | ≤ 0.2 |
| SICL | ≤ 0.2 |
| ITNT | ≤ 0.2 |
| QLLN | ≤ 0.2 |
| QPKR | 0.405 |
| QLKM | 0.318 |
| QLVR | 0.34 |
| QSKR | 0.979 |
| QLKR | 0.932 |
| QCKR | 1.08 |
| QSKD | 0.203 |
| QDKR | 0.32 |
| QGKR | 0.358 |
| QEKR | 0.285 |
| QPKP | ≤ 0.2 |
| QSKP | 0.229 |
| AWRM | ≤ 0.2 |
| VLCG | ≤ 0.2 |
| GDPR | ≤ 0.2 |

| Variant | one-hybrid fitness for binding NBS DNA |
| --- | --- |
| GMNC | ≤ 0.2 |
| GYHN | ≤ 0.2 |
| GMFV | ≤ 0.2 |
| GDMV | ≤ 0.2 |
| PAFV | ≤ 0.2 |
| GFQR | ≤ 0.2 |
| KNLN | ≤ 0.2 |
| QAVR | 0.358 |
| QAKR | 0.982 |
| QIVR | 0.271 |
| QIKR | 0.853 |
| QIIR | ≤ 0.2 |
| QAKG | 0.313 |
| SPHS | ≤ 0.2 |
| GILL | ≤ 0.2 |
| CSWG | ≤ 0.2 |
| VYLS | ≤ 0.2 |
| RVCY | ≤ 0.2 |
| RVCH | ≤ 0.2 |
| RVRN | ≤ 0.2 |
| RVRS | 0.577 |
| RVCM | ≤ 0.2 |
| RVCP | ≤ 0.2 |
| RVCS | 0.444 |
| RVCR | 0.436 |

| Variant | one-hybrid fitness for binding NBS DNA |
| --- | --- |
| RVCN | ≤ 0.2 |
| RVYS | 0.351 |
| RVCT | 0.433 |
| RVCD | ≤ 0.2 |
| TIPT | ≤ 0.2 |
| LYLM | ≤ 0.2 |
| HSTN | ≤ 0.2 |
| QPVS | 0.202 |
| QRKS | 0.778 |
| NRKS | ≤ 0.2 |
| QRKP | 0.404 |
| QCVS | 0.381 |
| QRVS | 0.561 |
| QSVS | 0.228 |
| DRKS | ≤ 0.2 |
| ANSS | ≤ 0.2 |
| LCGR | ≤ 0.2 |
| TETQ | ≤ 0.2 |
| TNPC | ≤ 0.2 |
| YPLP | ≤ 0.2 |
| YFGS | ≤ 0.2 |
| QNIT | ≤ 0.2 |
| ATQS | ≤ 0.2 |
| NPLV | ≤ 0.2 |
| WWKR | 0.203 |

| Variant | one-hybrid fitness for binding NBS DNA |
| --- | --- |
| QRVN | 0.259 |
| QRVH | 0.387 |
| QRKD | 0.377 |
| QRVD | ≤ 0.2 |
| QCKD | 0.337 |
| QRPH | ≤ 0.2 |
| QRVP | ≤ 0.2 |
| QRKN | 0.573 |
| QRKH | 0.766 |
| QPKH | ≤ 0.2 |
| EGSD | ≤ 0.2 |
| SHRM | ≤ 0.2 |
| SFTP | ≤ 0.2 |
| GMTV | ≤ 0.2 |
| AWKC | ≤ 0.2 |
| HLVG | ≤ 0.2 |
| QNYP | ≤ 0.2 |
| MSYR | ≤ 0.2 |
| KGQY | ≤ 0.2 |
| LHCR | ≤ 0.2 |
| RKVV | ≤ 0.2 |
| RPMF | ≤ 0.2 |
| YCQV | ≤ 0.2 |
| FVKY | ≤ 0.2 |
| QRHC | 0.437 |

| Variant | one-hybrid fitness for binding NBS DNA |
| --- | --- |
| QRHM | 0.438 |
| QCHQ | 0.269 |
| QRHQ | 0.431 |
| QPHG | ≤ 0.2 |
| QRHG | 0.403 |
| QSHQ | ≤ 0.2 |
| QCHC | 0.238 |
| QCHM | ≤ 0.2 |
| QCHG | ≤ 0.2 |
| QSHM | ≤ 0.2 |
| QSHC | ≤ 0.2 |
| TMAD | ≤ 0.2 |
| KMQL | ≤ 0.2 |
| QRHN | 0.437 |
| QRHH | 0.61 |
| QRHS | 0.718 |
| QPHH | ≤ 0.2 |
| QRHF | 0.347 |
| QRHP | 0.303 |
| QCHH | 0.333 |
| QRHI | 0.358 |
| QRHD | 0.294 |
| ATVR | ≤ 0.2 |
| ASPP | ≤ 0.2 |
| AERS | ≤ 0.2 |

| Variant | one-hybrid fitness for binding NBS DNA |
| --- | --- |
| AVLE | ≤ 0.2 |
| HTYV | ≤ 0.2 |
| WTPE | ≤ 0.2 |
| PKNM | ≤ 0.2 |
| VQKH | ≤ 0.2 |
| SIHM | ≤ 0.2 |
| DQIS | ≤ 0.2 |
| AINC | ≤ 0.2 |
| PFAM | ≤ 0.2 |
| REKR | 0.228 |
| RRVR | 0.699 |
| ERKR | 0.275 |
| RRKR | 0.929 |
| NEMS | ≤ 0.2 |
| SEDT | ≤ 0.2 |
| RTFF | ≤ 0.2 |
| RNYV | ≤ 0.2 |
| RCKV | 0.23 |
| RRRV | 0.655 |
| RCRV | 0.257 |
| RCEV | ≤ 0.2 |
| RRKV | 0.694 |
| RRYV | 0.254 |
| RCNV | ≤ 0.2 |
| RRDV | 0.223 |

| Variant | one-hybrid fitness for binding NBS DNA |
| --- | --- |
| RNEV | 0.385 |
| RRVV | 0.229 |
| RRNV | 0.456 |
| AVRK | ≤ 0.2 |
| KHMG | ≤ 0.2 |
| LTMT | ≤ 0.2 |
| MTLT | ≤ 0.2 |
| VSMY | ≤ 0.2 |
| WPTG | ≤ 0.2 |
| TWNS | ≤ 0.2 |
| VPYS | ≤ 0.2 |
| QQKW | 0.382 |
| QQDW | ≤ 0.2 |
| QQYW | ≤ 0.2 |
| QQVW | ≤ 0.2 |
| QQFW | ≤ 0.2 |
| QQRW | 0.373 |
| PDLF | ≤ 0.2 |
| GASG | ≤ 0.2 |
| IEFV | ≤ 0.2 |
| HVSS | ≤ 0.2 |
| QPRQ | ≤ 0.2 |
| QSDQ | ≤ 0.2 |
| QRYQ | 0.35 |
| QHRQ | 0.33 |

| Variant | one-hybrid fitness for binding NBS DNA |
| --- | --- |
| QTCQ | ≤ 0.2 |
| QRRQ | 0.496 |
| QSRQ | 0.413 |
| QTYQ | ≤ 0.2 |
| QSYQ | ≤ 0.2 |
| QCRQ | 0.527 |
| QTRQ | 0.581 |
| QRIQ | ≤ 0.2 |
| AGTH | ≤ 0.2 |
| MNRA | ≤ 0.2 |
| FAPL | ≤ 0.2 |
| KVYR | ≤ 0.2 |
| IVTS | ≤ 0.2 |
| MDCS | ≤ 0.2 |
| CHRG | ≤ 0.2 |
| PCMS | ≤ 0.2 |
| KLNI | ≤ 0.2 |
| PANI | ≤ 0.2 |
| HTQS | ≤ 0.2 |
| DLLT | ≤ 0.2 |
| QMSQ | 0.242 |
| QKNQ | 0.245 |
| QMRQ | 0.437 |
| QKRQ | 0.415 |
| QMLQ | ≤ 0.2 |

| Variant | one-hybrid fitness for binding NBS DNA |
| --- | --- |
| QKSQ | ≤ 0.2 |
| WNMG | ≤ 0.2 |
| PCVV | ≤ 0.2 |
| QGRA | ≤ 0.2 |
| TPPQ | ≤ 0.2 |
| QTFT | 0.515 |
| QTAF | ≤ 0.2 |
| QTAT | 0.595 |
| QTFC | ≤ 0.2 |
| QTFM | ≤ 0.2 |
| QTAG | ≤ 0.2 |
| MPRS | ≤ 0.2 |
| QVPV | ≤ 0.2 |
| YMPV | ≤ 0.2 |
| QRQA | 0.611 |
| QHQA | 0.315 |
| QAQA | 0.252 |
| QSQA | 0.248 |
| QPQA | ≤ 0.2 |
| QCQA | 0.372 |
| RSSH | ≤ 0.2 |
| RSSN | ≤ 0.2 |
| RFSR | 0.248 |
| RCSR | 0.527 |
| RSSR | 0.437 |

| Variant | one-hybrid fitness for binding NBS DNA |
| --- | --- |
| RPSR | ≤ 0.2 |
| CVPS | ≤ 0.2 |
| VSVV | ≤ 0.2 |
| PVFF | ≤ 0.2 |
| GQRG | ≤ 0.2 |
| KCNA | ≤ 0.2 |
| KRFA | 0.277 |
| KRVA | ≤ 0.2 |
| KRDA | ≤ 0.2 |
| KCKA | ≤ 0.2 |
| KRRA | 0.524 |
| KRNA | 0.384 |
| KRYA | 0.313 |
| KRKA | 0.552 |
